The values below come from PubChem BioAssay (NCI).

Compounds without any hit were thinned out: in the full panel of roughly 83,000, 20% have a hit.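 Growth was measured after 48 h exposure to one concentration of compound in 96-well plates. Values under 10 count as active.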 Values without a mark were called inactive. Calls of active or inactive are those of the source.

Common to all, as to assay: NCI-60 one-dose screen, 48 h (100 = growth as untreated, 0 = no growth, -100 = all killed)
Common to all, as to conditions: 10 µM unless noted

In test [1] the test system is DU-145 prostate.
For test [2], the system named is K-562 leukemia.
The test system of test [3] is MALME-3M melanoma.
The test system of test [4] is MDA-MB-231 breast.
Test [5] relates to RXF 393 renal.
The subject of test [6] is SF-268 CNS.
For test [7], the system named is SF-295 CNS.
Test [8] deals with SF-539 CNS.
Test [9] deals with UACC-257 melanoma.
In test [10] the test system is M14 melanoma.

With `CC[C@H](Nc1ncnc(N)c1C(N)=O)c1nc2cccc(NCc3ccc(C(=O)NO)cc3)c2c(=O)n1-c1ccccc1`, the growth was 97.6% in test [1]; 55.6% in test [2]; 67.2% in test [3]; 83.8% in test [4]; 55.2% in [5]; 90.1% in test [6]. Besides, the growth in test [7] is 93.2%; in [8] it was 75.1%; in test [9] it was 63.4%; in [10], 95.9%.

`C=C1C(=O)O[C@H]2[C@H]1CC/C(Cn1cc(Cn3ccc4ccccc43)nn1)=C\CC[C@@]1(C)O[C@@H]21`: the growth in [1] was 18.1%; in test [2] it was -16.5% (active); in test [3], -54.5% (active); in [4], -24.8% (active); in test [5] it was -22.9% (active); in test [6], 39.9%. For the same compound, the growth in test [7] is 76.2%; in test [8], -62.8% (active); in [9], 41.3%; in test [10], 14.4%.

With `O=[N+]([O-])c1cccc(-c2nc3sccn3c2-c2ccnc(NCCCNS(=O)(=O)c3ccc(F)cc3)n2)c1`, the growth in test [1] was 10.6%; in test [2], 7.51% (active); in test [3] it was -9.59% (active); in [4], 44.9%; in test [5], 53.4%; in test [6], 9.32% (active). Besides, the growth in [7] was 5.57% (active); in test [8], 26.5%; in test [9] it was 0.0199% (active); in test [10], 0.021% (active).

`C/C(=C(/c1ccc(O)cc1)c1ccc(Cl)cc1)c1ccccc1`: the growth in test [1] was -75.2% (active); in test [2], -1.81% (active); in test [3], -94.6% (active); in test [4] it was -83.3% (active); in test [5] it was -79.3% (active); in [6] it was -83.4% (active). For the same compound, the growth in [7] is -95.1% (active); in [8], -96% (active); in [9], -74.6% (active); in test [10], -78.1% (active).

Regarding `CCCNc1nc(SC)nc(-c2cccc(N)c2)c1C#N`, the growth in test [1] is 109%; in [2], 96.8%; in test [3] it was 98%; in test [4] it was 83.1%; in [5], 105%; in [6] it was 91.6%. Further, the growth was 98.7% in test [7], 102% in [8], 111% in test [9] and 101% in test [10].

As for `CCCCN(CCCC)Cc1c(C)[nH]c2cc(OC)ccc2c1=O`, the growth in test [1] is 106%; in test [2], 98%; in test [3], 98%; in [4], 104%; in test [5], 108%; in [6], 95.5%. Moreover, the growth in test [7] is 98.3%; in test [8] it was 110%; in test [9], 94.5%; in test [10] it was 102%.

For `COc1ccc(CCN2CC=Cn3c2nc2ccccc2c3=O)cc1`, the growth is 7.97% (active) in test [1]; 10.8% in test [2]; 63.2% in test [3]; 18.8% in test [4]; 36.7% in [5]; 35.7% in test [6]. The growth in test [7] was 17.2%; in [8], -34.1% (active); in test [9], 80.3%; in [10], 16.4%.

On to `CC1(C)CC(C(=O)OCCCCCCCCCCC[P+](c2ccccc2)(c2ccccc2)c2ccccc2)C(C)(C)N1O` (stereo unspecified), for which the growth in test [1] is -85.3% (active); in [2], -76.3% (active); in [3], -68.3% (active); in test [4], -70.2% (active); in test [5] it was -68.8% (active); in test [6], -92.9% (active). For the same compound, the growth is -71.3% (active) in [7], -93.1% (active) in test [8], -77.1% (active) in test [9] and -13.2% (active) in [10].

As to `COc1cc(-c2nc3ccccc3s2)ccc1NC(=O)COc1ccc(Cl)cc1`, the growth in test [1] was 82.1%; in [2], 74.9%; in test [3], 48.3%; in [4] it was 45.9%; in [5], 66.3%; in [6], 29.4%. The growth was 29% in test [7], 26.7% in test [8], 85.3% in test [9] and 60% in test [10].

`COc1ccc(C(=O)/C=C/c2cc3ccccc3[nH]c2=O)cc1`: the growth in test [1] was -26.7% (active); in [2], 16.7%; in test [3], 74.2%; in test [4], 56.3%; in [5] it was 16.6%; in test [6], 28.9%. The growth was 48.9% in [7], 59.1% in test [9] and 59.6% in [10].

As for `COc1cccc(/C=C\C(=O)c2ccccc2)c1`, the growth in [1] was 53.8%; in test [2] it was 31%; in test [3] it was 83.4%; in [4], 88.5%; in test [5] it was 50.2%; in test [6], 60.4%. Besides, the results for the growth in test [7], in test [8] and in test [10] were 77.5%, 87.7% and 85.1%, respectively.

With `O=c1cc(-c2ccccc2)[nH]c2ccccc12`, the growth in [1] was 17.6%; in test [2], 32.6%; in test [3] it was 50%; in test [4], 95.6%; in [5], 36.1%; in [6], 50.5%. Further, the growth in test [7] is 16.4%; in test [8] it was 4.43% (active); in [10] it was 15.9%.

Regarding `Cc1ccc(SCN2CCN(c3cccc(Cl)c3)CC2)cc1`, the growth in test [1] is 116%; in [2], 118%; in test [3] it was 87.3%; in [4] it was 84.3%; in [5], 108%; in test [6] it was 100%. Also, the growth in test [7] was 97.3%; in test [8], 96.2%; in test [10], 96.9%.

For `CC(C)(C)n1cc(-c2ccnc(NCCCNS(=O)(=O)c3cccc4ccccc34)c2)c(-c2cccc(O)c2)n1`, the growth in test [1] was 42.5%; in [2], -4% (active); in test [3], -19.2% (active); in test [4], 11.8%; in [5], 0.843% (active); in test [6], 37.5%. Further, the growth in test [7] is 8.6% (active); in test [8], 41.8%; in test [9] it was -23.9% (active); in test [10] it was 2.67% (active).
